Only some compounds are listed: those with a hit (about 2.1% of all), similar ones and a draw of the others.
bovine MsrA act = bovine methionine sulfoxide reductase A activation | purified bovine MsrA, absorbance read-out | activation, % at 10.6 µM | 360,000 tested, 0.3% active; in the data active means activation above about 7.5%
MsrA inhibitor = bovine MsrA inhibition. purified bovine MsrA, absorbance read-out. inhibition, % at 15.5 µM. 360,000 tested, 0.75% active. AID 651718; in the data active means inhibition above about 4.5%
SMARCA2 act = SMARCA2 function activation, primary screen; MG213 cells, MMTV-luciferase reporter, dexamethasone, overnight; activation, % at 9.1 µM; 370,000 tested, 1% active; AID 652017; in the data active means activation above about 7.8%
ABCB6 inh 2 = blocks the human ABCB6 transporter | Q9NP58 | fluorescence ratio to DMSO, % at 10 µM | 360,000 tested, 0.19% active | K562-ABCB6 porphyrin accumulation, flow cytometry, 1 h; stronger effect = lower value;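 active means fluorescence ratio to DMSO below 75%, the collection mean minus 3 SD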;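 further: signal is porphyrin accumulated inside mitochondria; lower ratio means ABCB6 inhibition with less porphyrin fluorescence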
Target sequence (Q9NP58 whole entry, looked up): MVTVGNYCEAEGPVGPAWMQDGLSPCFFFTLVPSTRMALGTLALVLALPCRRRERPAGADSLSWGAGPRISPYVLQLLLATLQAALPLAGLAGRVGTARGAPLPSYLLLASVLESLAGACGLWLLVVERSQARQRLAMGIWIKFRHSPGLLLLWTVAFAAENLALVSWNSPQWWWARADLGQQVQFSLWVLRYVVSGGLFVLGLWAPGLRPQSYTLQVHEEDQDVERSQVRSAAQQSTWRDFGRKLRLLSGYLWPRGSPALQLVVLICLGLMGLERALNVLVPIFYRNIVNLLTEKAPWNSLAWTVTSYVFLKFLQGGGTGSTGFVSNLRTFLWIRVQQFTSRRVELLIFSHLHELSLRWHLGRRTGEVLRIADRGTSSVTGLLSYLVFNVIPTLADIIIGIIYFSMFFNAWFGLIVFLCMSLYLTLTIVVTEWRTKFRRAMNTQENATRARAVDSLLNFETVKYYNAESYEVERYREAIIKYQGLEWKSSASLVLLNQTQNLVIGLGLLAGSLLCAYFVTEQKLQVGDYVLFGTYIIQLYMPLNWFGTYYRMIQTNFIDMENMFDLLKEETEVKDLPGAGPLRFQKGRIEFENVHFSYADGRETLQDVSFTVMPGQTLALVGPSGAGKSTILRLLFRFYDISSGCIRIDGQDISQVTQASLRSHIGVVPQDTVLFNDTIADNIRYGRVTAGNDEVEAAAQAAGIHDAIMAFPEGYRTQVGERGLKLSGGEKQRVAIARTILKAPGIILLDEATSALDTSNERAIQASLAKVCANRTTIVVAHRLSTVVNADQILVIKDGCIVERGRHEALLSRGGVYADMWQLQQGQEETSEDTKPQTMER
SMARCA2 act conf = SMARCA2 activation, confirmation screen; MG213 cells, MMTV-luciferase with dexamethasone, luminescence, overnight; MG213 cells expressing E1A, Rb sequestered; DMSO wells 0%, reference activator 100%; shares compounds with SMARCA2 act; activation, % at 9.1 µM; 3,500 tested, 30% active; AID 652260;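 active means activation above its plate's cutoff, the mean activation of tested wells plus 3 SD, cut at about 7.9% in these data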
VP16 Luc act = GAL4-VP16 reporter activation counter-screen; shares compounds with SMARCA2 act; HEK293 GAL4-VP16 pG5luc reporter, luciferase luminescence; scaled: DMSO wells 0%, SAHA wells 100%; AID 686939; activation, % at 9.1 µM; 3,500 tested, 41% active;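 active means activation above the solvent-only control well mean plus 3 SD, averaged across control plates, cut at about 5.2% in these data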
A number is an active result; i = inactive; nt = no result shown.

SMILES | bovine MsrA act | MsrA inhibitor | SMARCA2 act | ABCB6 inh 2 | SMARCA2 act conf | VP16 Luc act
Cc1nn(C)c(C)c1CN(C)C(=O)C1c2ccccc2Oc2ccccc21 | i | i | i | i | nt | nt
CCCC(=O)N1CCC[C@]2(CC[C@@H](CCC(=O)N(CC)CC)O2)C1 | nt | nt | i | nt | nt | nt
COc1ccc2c(c1)CC/C(=C\c1ccc(C)o1)C2=O | i | i | 10.6 | i | 18.2 | 13.7
Oc1cccc2ccc(/C=C/c3ccccc3Cl)nc12 | i | i | 12 | i | i | 11
CCOC(=O)[C@H]1[C@H]2COc3ccc(OC)cc3[C@@H]2N2C(=O)CN(Cc3ccc(OC)cc3)C(=O)[C@@]12C | i | i | i | i | nt | nt
CCCN(CCC)CCCNC(=S)Nc1ccc2nc(N3CCN(C)CC3)cc(C)c2c1 | i | i | 10 | i | 8.3 | i
Cc1ccc(/C=C/c2nnc(-c3cccs3)o2)cc1 | i | i | 11 | i | i | 9.0
COc1ccc(S[C@]2(C(=O)N3CCN(C(C)=O)CC3)CC(=O)N(C(=O)Nc3ccc(C)c(Cl)c3)[C@@H]2c2ccc(OC)cc2)cc1 | nt | nt | i | nt | nt | nt
COc1ccc(NC(=O)CSc2ccccc2)c([N+](=O)[O-])c1 | i | i | 8.4 | i | i | i
Cn1c(CCC(=O)O)nc2cc(S(=O)(=O)N3CCCCC3)ccc21 | i | i | 11 | i | i | i
Cc1ccc(NC(=O)C2CC(=O)N(C(C)C)C2)cc1Cl (stereo not drawn) | i | i | 8.3 | i | i | i
CC(COc1cccc(Cl)c1)CN1CCC(C(O)(c2ccccc2)c2ccccc2)CC1 (stereo not drawn) | nt | nt | i | nt | nt | nt
O=C(O)c1ccccc1C(=O)Nc1ccc(-c2csc(-c3ccccc3)n2)cc1 | i | i | 9.5 | i | i | 9.5
Cc1nc(N)sc1C(=O)N/N=C/c1ccccc1[N+](=O)[O-] | i | i | i | i | nt | nt
CCOC(=O)c1c(CN(C)C)n(C)c2c(O)c(N=NC(N)=O)c3ccc(Br)cc3c12 | i | i | 9.1 | i | i | 6.3
O=[N+]([O-])c1ccc(SCCc2ccncc2)cc1 | i | i | i | i | nt | nt
O=C(N[C@H]1CC[C@@H]2SC[C@@H](C(=O)O)N2C1=O)OCC1c2ccccc2-c2ccccc21 | nt | nt | i | nt | nt | nt
CCCC[C@H]1C2CC(OC(=O)Nc3ccccc3)C(C2)[C@H]2CCCCN21 (stereo partly drawn) | nt | nt | i | nt | nt | nt
COc1ccccc1NC(=O)Nc1ccc(N2CCOCC2)cc1 | i | i | 8.8 | i | 8.1 | 5.6
CN(Cc1cc(=O)[nH]c2ccccc12)C(=O)c1ccccc1 | i | i | 9.4 | i | i | i
Cc1cccc(/C(N)=N/OC(=O)c2ccco2)c1 | i | i | 9.3 | i | 18.6 | 11.4
CC1CCc2c(sc(/N=C/c3cccnc3)c2C(N)=O)C1 (stereo not drawn) | i | i | i | i | nt | nt
CCCCCOc1ccc(C(=O)N(Cc2ccco2)C2CCS(=O)(=O)C2)cc1 (stereo not drawn) | i | i | 8.9 | i | i | i
CC1(N=Cc2cc(Cl)ccc2O)COP(=O)(Nc2ccccc2)OC1 (stereo not drawn) | i | i | 8.2 | i | i | i
CCc1cc(C(=O)O)c(NC(=O)/C=C/c2ccc(OC)cc2)s1 | i | i | 13 | i | i | 6.1
SMILES | bovine MsrA act | MsrA inhibitor | SMARCA2 act | ABCB6 inh 2 | SMARCA2 act conf | VP16 Luc act
CCCCCC(=O)NC1CCCCN(Cc2ccc(C)cc2)C1=O (stereo not drawn) | nt | nt | i | nt | nt | nt
O=C(NCc1ccco1)c1ccc(-c2cccc(Cl)c2)o1 | i | i | 9.6 | i | 13 | 5.3
O=C(NC(=S)Nc1ccc2c(c1)OCCO2)c1ccccc1 | i | i | 9.7 | i | i | 9.1
COc1ccc(-c2nc3ccccc3o2)cc1OC | i | i | i | i | nt | nt
COc1ccccc1NS(=O)(=O)c1ccc(N/N=C/c2c(C)nn(-c3ccccc3)c2N2CCCC2)c([N+](=O)[O-])c1 | i | i | i | i | nt | nt
O=C(Nc1cccc(-c2ccc(N3CCOCC3)nn2)c1)c1cccc(Cl)c1 | i | i | 9.4 | i | i | 7.0
O=C(N/N=C/c1ccc(Cl)cc1)c1ccc2c(c1)OCO2 | i | i | i | i | nt | nt
O=C(NC(=S)Nc1ccc2c(c1)OCCO2)c1ccccc1F | i | i | i | i | nt | nt
CC(C)(C)c1ccc(S(=O)(=O)N2CCCC(C(=O)NCc3ccco3)C2)cc1 (stereo not drawn) | nt | nt | i | nt | nt | nt
O=C(Nc1cccc(Cl)c1)N1CCN(Cc2ccccc2)CC1 | i | i | i | i | nt | nt
COc1ccc(NC(=S)NC(=O)c2ccc3c(c2)OCCO3)cc1 | i | i | 11 | i | i | 11
CCN(CC)CCCNC(=O)c1cc2c(Cl)nc3ccccc3c2s1 | i | i | 18 | i | 23 | i
COc1ccccc1CNCC(=O)Nc1ccc(N2CCOCC2)cc1 | i | i | i | i | nt | nt
C=CCN(Cc1ccccc1)C(C#CC(=C)C)Cc1ccccc1 (stereo not drawn) | nt | nt | i | nt | nt | nt
Cc1sc(NC(=O)c2ccc(Cl)s2)c(C(N)=O)c1C | i | i | i | i | nt | nt
O=C(c1ccncc1)N1CC[C@H]2[C@H](CCCN2Cc2cc(F)cc(F)c2)C1 | nt | nt | i | nt | nt | nt
Cc1ccc(Cn2cc(CN3[C@@H](CC(C)C)COc4cccc(F)c4S3(=O)=O)nn2)cc1 | nt | nt | i | nt | nt | nt
O=C(NC1CCCC1)C1C(c2ccc(C(F)(F)F)cc2)=Nc2ccccc2N1C(=O)c1ccccc1 (stereo not drawn) | nt | i | 13.5 | nt | i | 5.8
CCN(CC)CCCNC(=O)c1cn(C(C)c2ccccc2)nn1 (stereo not drawn) | nt | nt | i | nt | nt | nt
Cc1cc2cc(C#N)c(N3CCN(S(C)(=O)=O)CC3)nc2cc1C | i | i | 9.1 | i | i | i
CC1(c2ccc(OC(F)F)cc2)NC(=O)N(CC(=O)Nc2ccccc2)C1=O (stereo not drawn) | i | i | i | i | nt | nt
Cc1ccccc1/C=N/Nc1nc2ccccc2[nH]1 | i | i | i | i | nt | nt
O=C(Nc1cnc2ccccn2c1=O)c1ccc(Cl)cc1Cl | i | i | 9.0 | i | i | i
COC(=O)[C@]12C[C@H](CC(=O)NCc3ccccc3)C(=O)N(CCc3ccc(OC)c(OC)c3)C1=C[C@H](C1CCCC1)O[C@@H]2C | nt | nt | i | nt | nt | nt
N#C/C(=C\c1cccs1)C(=O)NCc1ccccc1 | i | i | i | i | nt | nt
SMILES | bovine MsrA act | MsrA inhibitor | SMARCA2 act | ABCB6 inh 2 | SMARCA2 act conf | VP16 Luc act
Cc1cccc(OCCn2c(=O)n(C)c3ccccc32)c1 | i | i | 8.9 | i | 19 | 12
CCN(c1ccccc1C)S(=O)(=O)c1nnc(NC(=O)c2ccco2)s1 | i | i | i | i | nt | nt
CN(Cc1ccccc1)C(=O)OCc1cn(Cc2ccccc2C(F)(F)F)nn1 | nt | nt | i | nt | nt | nt
Cc1csc(NC(=O)c2ccc(COc3cccc(F)c3)o2)n1 | nt | nt | i | nt | nt | nt
COc1c(F)c(F)c(C(=O)Nc2ccccc2N2CCN(C(=O)C(C)C)CC2)c(F)c1F | i | i | 8.0 | i | i | i
Cc1ccc(Nc2nnc(-c3ccccc3N)o2)cc1C | i | i | 12 | i | i | 8.5

High-throughput results (PubChem)
